Several values for one entry are separate records, joined by “and”; a condition that tells them apart may be missing. Equal values may be shown once. Out of some 220,000 compounds screened, about 2,000 (0.91%) were called active. About 2% were inconclusive and are not listed. The list is a sample of the results. Results with a measured potency or affinity are listed apart. Values without a mark were called inactive. Rule as the data show it: inconclusive = inhibition above about 80% without an active follow-up result; inactive = below that; test concentration not stated here.

The nature of this test: M. tuberculosis H37Rv growth inhibitors, H37Rv strain (AID 1626).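 Also: bacteria incubated seven days before Alamar blue readout; 0% = bacteria only wells and 100% = bacteria with antibiotic wells.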 As to conditions: stronger effect = higher value, concentration not given here.
As a reminder, the inhibition is the relative decrease from the control value, in per cent. With `COCCN(CCOC)C(=O)C1CCCN(S(=O)(=O)c2ccc(NC(=O)OC)cc2)C1` (stereo unspecified), the inhibition is -2.59%.
Consider `COc1cccc(Oc2coc3cc(OC(=O)N4CCOCC4)ccc3c2=O)c1`, for which the inhibition is -2.14%.
In the case of `CN(C)CCCN(C(=O)c1ccc(S(=O)(=O)N(C)C)cc1)c1nc2cc3c(cc2s1)OCO3`, the inhibition was -1.53%.
For the compound `CCOC(=O)c1ccccc1NC(=O)Cn1cnc2c(nnn2-c2ccc(C)cc2)c1=O`, the inhibition was 1.13%.
For `O=[N+]([O-])c1ccc(N2CCN(S(=O)(=O)c3ccccc3)CC2)cc1NCc1ccco1`, the inhibition was -1.65%.
For the compound `O=S(=O)(NCc1ccccc1)c1ccc(S(=O)(=O)N(Cc2ccccn2)C2CCCC2)cc1`, the inhibition was -1.41%.
On to `O=C1CC(/C=C/c2ccccc2)=Nc2ccccc2N1`, for which the inhibition is 2.15%.
For `O=C1CC(/C=C/c2ccncc2)=Nc2ccccc2N1`, the inhibition was -0.28%.
As for `CCOc1cccc(-c2cc(-c3n[nH]c(=S)n3CC)c3ccccc3n2)c1`, the figure is 14.2%; as for `COc1ccc(CNC(=O)COC(=O)C2CCN(S(=O)(=O)c3ccccc3C(F)(F)F)CC2)cc1`, 1.6%.
Next, `CC1C(c2ccccc2)C(C#N)(C#N)C2(C#N)C(=O)NC1(N)C2C` (stereo unspecified): -0.87%; `O=[N+]([O-])c1ccc(Sc2cccc3cccnc23)cc1`: 30.8%; `O=[N+]([O-])c1cc(Cl)ccc1Sc1cccc2cccnc12`: 28.5%.
For the compound `O=[N+]([O-])c1ccc(CSc2nc3ccccc3o2)cc1`, the inhibition was -1.9%.
As for `O=[N+]([O-])c1ccc(Cl)cc1Sc1nc2ccccc2o1`, the figure is -9.56%; as for `O=C(c1ccc(Cl)c(S(=O)(=O)N2CCCC2)c1)N1CCN(c2ccc(F)cc2)CC1`, 3.62%.
Take `COc1ccc(NC(=O)CSc2nc(NS(=O)(=O)c3ccccc3)cc(=O)[nH]2)cc1`: the inhibition is 3.87%.
`CC(Sc1ccccc1)C(=O)Nc1ccccc1C(=O)N1CCOCC1` (stereo unspecified): the inhibition is -11.3%.
Next, `CC(C)(C)c1cc(-c2ccccc2)no1`: 10.7%; `COc1ccc(C(=O)Nc2ccc(N3CCN(Cc4ccccc4)CC3)cc2)cc1`: 4.64%; `COc1ccccc1C(=O)Nc1ccc(N2CCN(Cc3ccccc3)CC2)cc1`: 40.9%.
As for `O=C(NNc1ccc(-c2csnn2)cc1)c1cc(Cl)cc(Cl)c1`, the inhibition was 27.1%.
Next, `CCCCC1=CC2=C(c3ccco3)C(=O)C(C)(OC(=O)c3ccc(OC)cc3)C(=O)C2=CN1CCCOC(C)C` (stereo unspecified): -5.76%.
Next, `CC(=O)OC(C(=O)N1CCOCC1)c1c(F)cccc1F` (stereo unspecified): -0.03%; `O=C(CNC(=O)c1ccc(-c2ccccc2)cc1)OCc1ccc(Br)cc1`: 6.21%; `Cc1ccc(C(=O)N/C(=C\c2ccccc2)C(=O)OCc2ccccc2)cc1`: 12.7%.
With `O=C(CCCNC(=O)/C(=C/c1ccc(Br)cc1)NC(=O)c1ccccc1)OCc1ccccc1`, the inhibition was 1.44%.
As to `O=C(CCCNC(=O)/C(=C\c1ccc(F)cc1)NC(=O)c1ccccc1)OCc1ccccc1`, the inhibition is 1.82%.
Next, `COc1ccc(-c2cn3cc(C(F)(F)F)cc(Cl)c3n2)cc1`: 65.8%.
Next, `CCCc1cc(C(N)=O)c(NC(C)=O)s1`: 2.59%.
Next, `O=C(c1cc(-c2ccccc2)on1)N1CCc2ccccc2C1`: -6.16%.
On to `CCOc1ccc(C2c3c(oc4cc(C)c(C)cc4c3=O)C(=O)N2CCCN2CCOCC2)cc1` (stereo unspecified), for which the inhibition was -8.64%.
Next, `CCOC(=O)C1CCN(Cc2nnnn2CCc2ccccc2)CC1`: -3.91%.
As for `Nc1nc2nccc(-c3ccco3)n2n1`, the inhibition was -5.94%.
As for `CC(C)OC(=O)C(C)Nc1n[nH]c(=S)[nH]c1=O` (stereo unspecified), the figure is -1.15%.
Next, `COc1ccc(OC)c(-n2c(-c3ccc(S(C)(=O)=O)cc3)cc(C=O)c2C)c1`: -4.11%; `c1cncc(-c2nc(NCCCn3ccnc3)c3ccccc3n2)c1`: 1.38%.
Next, `c1ccc(-c2c(-c3ccccc3)n(Cc3ccco3)c3ncnc(NCCCn4ccnc4)c23)cc1`: 25.2%; `CCc1nc(NCCCn2ccnc2)c2oc3ccccc3c2n1`: -11.5%.
As for `Cc1nc(NCCCn2ccnc2)c2ccccc2n1`, the inhibition was -2.03%.
Take `c1ccc(-c2oc3ncnc(NCCCN4CCOCC4)c3c2-c2ccccc2)cc1`: the inhibition was -8.09%.
For `Cc1nc(NCCCn2ccnc2)c2oc3ccccc3c2n1`, the inhibition is 7.2%.
Take `CCOC(=O)c1cnn(CCOC(=O)c2cccs2)c1NC(=O)c1cccs1`: the inhibition was 7.28%.
Next, `COC(=O)c1ccc(CSc2nnc(Nc3ccc(C)cc3)s2)o1`: -4.05%; `Cc1c(Br)c([N+](=O)[O-])nn1CC(=O)c1ccccc1`: 0.16%; `Cc1ccccc1CNC(=O)CCc1ccccc1`: -2.14%.
As for `CCc1ccc(Oc2ncnc(N)c2[N+](=O)[O-])cc1`, the figure is -1.27%; as for `NC(=O)c1cc2n(n1)C(C(F)(F)F)CC(c1ccco1)N2` (stereo unspecified), -17%; as for `Cc1ccc2nc(-c3ccccc3)c(-c3ccccc3)nc2c1`, 1.48%.
With `Cc1ccc2nc3c(nc2c1)-c1ccccc1C3=O`, the inhibition is -8.47%.
With `O=C(CN1CCN(S(=O)(=O)c2ccccc2)CC1)Nc1ccc2c(c1)OCO2`, the inhibition was -8.01%.
For `Nc1ncccc1OCc1cccc(C(F)(F)F)c1`, the inhibition is 16.6%.
Next, `COc1ccc2nc(C(F)(F)Cl)c(C#N)c(N)c2c1`: -0.68%; `COc1ccc(C(=O)N/N=C/c2ccc3cccc(O)c3n2)cc1`: 64.5%; `O=C(O)c1ccc(/C=C/c2ccc3cccc(O)c3n2)cc1`: 74.2%.
For the compound `O/N=C/c1ccc2cccc(O)c2n1`, the inhibition was 3.62%.
As for `O=C(Cc1ccccc1)N/N=C/c1ccc2cccc(O)c2n1`, the figure is 22.8%; as for `COc1cc2c(cc1NC(=O)C(C)Sc1ccc(C)cc1)oc1ccccc12` (stereo unspecified), 9.39%; as for `CCOC(=O)CON1C(=O)C(=O)N(OCC(=O)OCC)[C@H]2CCCC[C@H]21`, 2.73%.
As for `COc1ccc(-c2[nH]ncc2CN2CCSCC2)c(OC)c1`, the inhibition is -1.11%.
With `COc1ccc(-n2c(SCC(=O)Nc3ccccc3)nc3c(c2=O)SCC3)cc1`, the inhibition is 6.14%.
Consider `CCCC(CCC)C(=O)Nc1ccncc1`, for which the inhibition was -10.4%.
Next, `C=CCC(=O)OCCCCCCOc1ccc(C(=O)O)cc1`: -13.9%; `CCCCCCOc1ccc(/C(N)=N/O)cc1`: 5.99%; `CC1(C)Cc2c(c(=S)nc(-c3ccccc3)n2CCO)CO1`: 7.44%.
Take `O=C(O)Cc1sc(NCc2ccco2)nc1-c1ccccc1`: the inhibition was 8.81%.
`O=C(Nc1ccc(S(=O)(=O)Nc2nccs2)cc1)C1CC(=O)N(c2ccccc2)C1` (stereo unspecified): the inhibition is -6.74%.
Next, `COc1ccc(Br)cc1/C=N/NC(=O)c1ccco1`: -2.04%; `Cc1ccc(CNC(=O)C(=O)Nc2nccs2)cc1`: 10.4%.
For `O=C(NCc1ccc(Cl)cc1)C(=O)Nc1nccs1`, the inhibition was 1.96%.
As for `CC(/C=C\c1cccnc1)=C/C(=O)O`, the figure is 1.6% and 0.21%; as for `CC(/C=C\c1ccccc1)=C/C(=O)O`, 2.72%; as for `O=C(/C=C/c1ccccc1)NC(=O)c1ccccc1O`, -10.8%.
For `O=C(/C=C/c1cccnc1)c1ccc(NC(=O)c2cccc(Br)c2)cc1`, the inhibition is 8.79%.
Next, `O=C(O)/C=C/c1cccnc1`: -0.59%; `Cc1cccc(NC(=O)c2cccnc2)c1`: 1.57%; `O=C(O)CCC(=O)/C=C/c1ccccc1`: -6.33%.
With `O=C(/C=C/c1ccc(Br)cc1)NC(=O)c1ccccc1O`, the inhibition is 5.02%.
Regarding `CCC/C=N/NC(=O)c1cc(Br)ccc1O`, the inhibition is -8.13%.
`COc1cccc(-c2nc(N3CCN(c4ccccc4)CC3)c3ccccc3n2)c1O`: the inhibition was -0.61%.
As for `CN1C=CC=C/C1=C1\SC(=S)N(CC(=O)O)C1=O`, the figure is -3.47%.
As to `Cc1cccc(Cc2nnc(CCC(=O)NCc3ccncc3C)o2)c1`, the inhibition was -3.05%.
Next, `O=C(C1=NN[C@@H]2C(=O)N(c3cccc(C(F)(F)F)c3)C(=O)[C@H]12)c1cnccn1`: -13.3%; `S=C1NC(c2cccs2)=CC(c2ccc(Br)cc2)N1` (stereo unspecified): 12.7%; `COc1ccc(CC(=O)OCC(=O)Nc2cccc(Cl)c2)cc1`: -0.87%.
Next, `CC(C)(CN1CCCCC1)NS(=O)(=O)c1ccc(Cl)cc1`: 3.88%; `CN(C)/C=C(\C#N)C(=O)Nc1ccc(F)cc1`: -3.02%; `O=C(COC(=O)CNC(=O)c1cccc([N+](=O)[O-])c1)Nc1cccc(S(=O)(=O)N2CCCC2)c1`: -1.39%.
In the case of `C#CCOCCOCCOCCNc1nc(N2CCN(C(=O)C([C@@H](C)CC)n3cc(C(N)CO)nn3)CC2)nc(N2CCN(C(=O)C([C@@H](C)CC)n3cc(C(N)COC(=O)C(F)(F)F)nn3)CC2)n1` (stereo partly specified), the inhibition was -11.1%.
Next, `CCOC(=O)NC(=O)c1cn(Nc2ncc(Cl)cc2C(F)(F)F)c(=O)[nH]c1=O`: -8.73%.
`CCOC(=O)Cn1c2c(c(=N)c3c1CCC3)CCCC2`: the inhibition was -4.08%.
Next, `CCOC(=O)N1CCC(NC(=O)Cn2c3c(c(-c4ccccc4Cl)cc2=O)CCC3)CC1`: -2.35%; `CCNC(=S)N1CCC(c2nc3ccccc3s2)CC1`: -0.93%; `O=C(NCc1cccnc1)c1cccc(S(=O)(=O)N2CCOCC2)c1`: 0.09%.
As for `c1ccc2c(c1)CCc1c-2nc2ccccc2c1N1CCOCC1`, the figure is 4.28%; as for `COc1ccc2c(-c3ccccc3)cc(N3CCOCC3)nc2c1`, -14.6%.

These data come from PubChem BioAssay AID1626 (SRMLSC, 2009).
